# A selection: hits, their analogues and other compounds. The true share with any hit is near 19%.
# HT1080NT lethal: kills 2HG-producing HT-1080-NT fibrosarcoma cells; HT-1080-NT fibrosarcoma viability, CellTiter-Glo ATP luminescence, 48 h; Potency, µM (series often up to 46.1 µM), for the others: at the top dose activity, negative = less viability, most hits filed as cytotoxic; hit rate 1.6% among 360,000;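 note: NT is the 2HG producing partner of a matched IDH1 knockdown line; potency is the fitted concentration of half-maximal effect; 0% = DMSO-treated cells and -100% = media-only wells without cells; nearly all actives have a fitted effect of over 55% in size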
#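 Read-out is CellTiter-Glo luminescence after 10 minutes at room temperature, following 48 hours' compound treatment of HT-1080-NT cells (750 cells/well, RPMI, 5% FBS, 37 degrees C).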
# DT40 TDP1 CPT: growth inhibition of DT40 Tdp1-/-;hTDP1 cells with camptothecin (screen for TDP1 inhibitors) | chicken DT40 Tdp1-/-;hTDP1 cells + 20 nM CPT, ATP luminescence, 48 h | hit rate 12% among 420,000 | Potency, µM (top dose mostly 46.2 µM), for inactives: top-dose activity change, negative = growth inhibition, actives largely listed as inhibitors; note: potency is the fitted concentration of half-maximal effect; nearly all actives have a fitted effect of over 55% in size
#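 Cell growth measured by CellTiter-Glo luminescence after a minimum 48 h, 37 C compound exposure with 20 nM CPT in Tdp1-knockout DT40 cells stably expressing hTDP1, seeded 400/well; qHTS titration format.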
# IL1B secr inh: inflammasome signaling inhibition, IL-1 beta readout | THP-1 LPS/ATP IL-1B secretion, AlphaLISA, 16 h; stronger effect = lower value | activity change, % at 57.5 µM | hit rate 4.7% among 360,000 | AID 743279; in the data active = activity change below about -50%; inconclusive = mostly about -30% to -49%
#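 Secreted IL-1B measured by AlphaLISA bead assay after 16 h compound exposure of THP-1 cells; compounds (final up to 57.5 uM) added 1 h before LPS (250 ng/mL) and ATP (1.25 mM) stimulation; lower signal means less secretion.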
# HT1080 IDH1KD tx: kills HT-1080 cells with IDH1 knockdown; HT-1080 IDH1 knockdown viability, ATP luminescence, 48 h; Potency, µM (titrated, usually from 46.1 µM), for inactives: at the highest dose activity, negative = toxicity, actives largely listed as cytotoxic; hit rate 2% among 360,000; AID 686971;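 note: potency is the fitted concentration of half-maximal effect; 0% = DMSO wells and -100% = cell-free medium wells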
#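 HT-1080-IDH1KD cells (IDH1 knocked down), 750/well in RPMI with 5% FBS, treated with compound 48 h at 37 degrees C. Viability by CellTiter-Glo luminescence, normalised to DMSO and no-cell wells; concentration-response curves classed.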
# ELG1 DNA repair: inhibitors of ELG1-dependent DNA repair in HEK293T cells; HEK293T ELG1-luciferase reporter, luminescence, 16 h; DNA damage induced by 5-fluorouridine; Potency, µM (titrated, usually from 46.1 µM), for the others: at the top dose activity change, negative = inhibition, hits mostly inhibitors; hit rate 2.3% among 330,000; AID 504467; note: potency is the fitted concentration of half-maximal effect; nearly all actives have a fitted effect of over 55% in size
#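 Cells (2,000 per well) received 5-fluorouridine plus test compound or DMSO and were incubated 16 hr at 37 °C, 5% CO2. Luciferase activity was read by luminescence 30 min after ONE-Glo addition; signal suppression marked inhibition of damage-induced ELG1 function.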
# DT40 TDP1 no CPT: qHTS for Inhibitors of human tyrosyl-DNA phosphodiesterase 1 (TDP1): qHTS in cells in absence of CPT. DT40 Tdp1-/- hTDP1 cells, no CPT, ATP luminescence, 48 h. Potency, µM (highest dose often 46.2 µM), for the others: top-dose activity change, negative = growth inhibition, hits mostly inhibitors. hit rate 15% among 420,000; note: potency is the fitted concentration of half-maximal effect; nearly all actives have a fitted effect of over 55% in size
#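 Compound effects on proliferation are scored in DT40 Tdp1-/-;hTDP1 cells in the absence of CPT. ATP levels (CellTiter-Glo luminescence) are recorded after a ≥48 hr, 37 °C incubation.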
# Numbers without * were called inactive; ? = inconclusive; / = not tested or not shown; ! = a repeat was not active; [ ] = another dose, or the depositor's remark. Unless noted, calls come from the whole dose curve; as a rule, active = well fitted curve in the direction sought with a large enough effect; inconclusive = small, poorly fitted or top-dose-only effect, or another doubt; inactive = no such curve, though single readings can be large; an effect the other way counts as inactive or inconclusive. Unless noted, % is set by controls: 0 for no effect and ±100 for the full control effect.
SMILES,HT1080NT lethal,DT40 TDP1 CPT,IL1B secr inh,HT1080 IDH1KD tx,ELG1 DNA repair,DT40 TDP1 no CPT
CC(NC(=O)c1ccc2c(c1)N(Cc1ccc(Cl)cc1)C(=O)c1ccccc1S2=O)c1ccccc1 (stereo not drawn),/,?,/,/,/,-20.6%
CCOC(=O)/C(C#N)=C/c1c(N2CCN(c3ccc(OC)cc3)CC2)nc2c(C)cccn2c1=O,-4.9%,?,29.5,1.1%,?,?
Cc1noc(C)c1C(=O)N1CCC2(CCN(Cc3ccccc3)CC2)CC1,/,7.9%,/,/,/,14.4%
CCc1cc(=O)[nH]c(SCC(=O)Nc2ccc3c(c2)OCCO3)n1,-0.3%,-28.1%,19.2,-18.5%,9.8%,-18.0%
O=C(O)c1cc(O)c2c(c1)[C@@H]([C@H]1c3cc(C(=O)O)cc(O)c3C(=O)c3c(O[C@@H]4O[C@H](CO)[C@@H](O)[C@H](O)[C@H]4O)cccc31)c1cccc(O[C@@H]3O[C@H](CO)[C@@H](O)[C@H](O)[C@H]3O)c1C2=O,-23.0%,6.51µM*,17.7,-25.5%,?,?
COc1cc(CCC(=O)Nc2ccc(Br)c(C(F)(F)F)c2)cc(OC)c1OC,-8.2%,18.4µM*,-18.2,?,?,20.6µM*
CC(C)CC(C)NNC(=O)c1cc2ccccc2[nH]1 (stereo not drawn),5.3%,5.6%,20.2,1.9%,?,5.5%
COc1ccc2[nH]c3nc(SCC(=O)Nc4cccc(NC(C)=O)c4)nnc3c2c1,-9.1%,-0.6%,-51.6*,-7.3%,-3.3%,3.2%
O=S1(=O)CC(N2CCC(Cc3ccccc3)CC2)CN1CCc1ccccc1 (stereo not drawn),2.6%,?,29.0,0.0%,/,20.6µM*
COc1ccccc1/C=C1\SC(=S)N(CC(=O)NC2CCS(=O)(=O)C2)C1=O (stereo not drawn),-0.7%,-18.1%,0.0,-0.3%,3.5%,7.4%
CC(C)c1ccccc1NC(=O)CSc1n[nH]c(=O)n1C1CC1,5.2%,-15.6%,24.7,0.3%,16.5%,-3.7%
O=C1CC(c2ccccc2)=Nc2ccccc2N1,17.5%,7.2%,14.5,10.9%,?,-0.8%
CCOC(=O)C1=C(CN2CCN(C(=O)c3ccco3)CC2)NC(=O)NC1c1ccccc1 (stereo not drawn),-14.3%,-1.0%,4.6,1.9%,13.5%,-19.0%
CCOc1ccc(NS(=O)(=O)c2ccc(-c3coc(C)n3)cc2)cc1,3.6%,?,23.9,-15.1%,-2.5%,?
O=C(CSc1nc(-c2ccccc2)c(-c2ccccc2)[nH]1)Nc1ccc2c(c1)OCO2,?,?,22.4,?,2.4%,13µM*
Cc1ccc(S(=O)(=O)N2CCCCC2)cc1NC(=O)c1ccc2ccccc2n1,10.6%,0.9%,-3.0,13.7%,10.1%,-18.2%
Oc1c(Cl)cc(Cl)cc1C=Nc1ccc(Br)cc1,-23.4%,-23.9%,-1.8,-27.1%,1.4%,-29.9%
Nc1nccc(-c2cccs2)n1,12.7%,3.0%,19.9,12.2%,9.6%,0.8%
O=C(Nc1ccc(Nc2ccccc2)cc1)c1ccc(Cl)cc1[N+](=O)[O-],-10.0%,5.8µM*,0.0,-2.5%,/,16.4µM*
O=C(CN(C1CCCCC1)C1CCCCC1)N1CCc2ccccc2C1,?,?,-99.3*,?,?,16.4µM*
Cc1ccc(-c2cc3nccc(-c4cc([N+](=O)[O-])ccc4O)n3n2)cc1,/,23.1µM*,/,/,/,23.1µM*
CCn1c(SCc2nc(-c3cccs3)no2)nnc1-c1c[nH]c2ccccc12,-20.9%,?,-18.4,?,?,23.1µM*
Cc1nn(-c2ccccc2)c(N2CCCC2)c1/C=N/NC(=S)Nc1ccccc1F,?,13µM*,0.0,?,?,?
CCOC(=O)c1ccc(N/C=C/C(=O)C(C)(C)C)cc1,-2.4%,-12.5%,-25.0,-1.4%,?,-14.3%
CN1C[C@@H]2C(c3ccc(C(F)(F)F)cc3)C3(c4ccccc4)CC2(C3)[C@H]1c1ccccc1 (stereo partly drawn),10.7%,?,14.8,12.2%,-3.5%,16.4µM*
SMILES,HT1080NT lethal,DT40 TDP1 CPT,IL1B secr inh,HT1080 IDH1KD tx,ELG1 DNA repair,DT40 TDP1 no CPT
CCNc1ncnc2c1cnn2C1CCCO1 (stereo not drawn),0.0%,-16.3%,-6.1,1.4%,/,-11.0%
O=C1N=C(c2ccccc2)S/C1=C\c1cccs1,2.2%,-27.0%,-24.5,0.9%,?,-18.9%
COc1ccc2[nH]c(=O)c(-c3noc(-c4ccccc4)n3)cc2c1,-10.8%,20.6µM*,-16.2,-25.2%,?,18.4µM*
CNC(=S)N(C)[C@H]1c2c(ccc3ccccc23)OC[C@H]1CO,-11.2%,?,-26.9,-7.1%,23.1µM*,?
CC(C)CN(C(=O)c1cccc(Cl)c1)c1c(N)n(CC(C)C)c(=O)[nH]c1=O,2.3%,21.2%,-15.5,-8.3%,-2.7%,-5.3%
COc1ccc(-n2c(=O)[nH]c3cc(C(=O)NCCc4ccccc4)ccc3c2=O)cc1OC,3.7%,?,34.2,-1.6%,20.6µM*,18.4µM*!
S=C(NCCN1CCOCC1)N1CCN(c2cccc(Cl)c2)CC1,-2.5%,-0.7%,-92.1*,-4.4%,-22.5%,?
CCCCCCCCCCCCC/C=C/[C@@H](O)[C@H](CO)NC(C)=O,/,-14.7%[4.12 µM],/,/,/,?
CCN1CCC[C@H]1CNCCCn1cnc2c(SC)ncnc21,2.4%,1.9%,-7.8,0.0%,/,-4.2%
Cc1cccc(N2C(=O)CSC23C(=O)N(Cc2cccc(C(F)(F)F)c2)c2ccccc23)c1 (stereo not drawn),/,18.4µM*,/,/,/,16.4µM*
O=C(Nc1c(-c2ccc(Cl)cc2)[nH][nH]c1=O)c1ccccn1,-1.3%,-9.6%,-26.7,-6.3%,/,-30.0%
Cc1cc2cc(C(c3nnnn3Cc3ccccc3)N3CCc4ccccc43)c(=O)[nH]c2cc1C (stereo not drawn),-29.0%,?,8.2,-28.7%,?,?
CNc1cc(-c2cccc(N(C)C)c2)ncn1,9.7%,-1.9%,-2.6,0.9%,/,-17.5%
O=C(NN1C(=O)c2ccccc2NC1c1ccoc1)c1ccc([N+](=O)[O-])cc1 (stereo not drawn),0.9%,-17.0%,?,-4.6%,7.1%,7.8%
c1ccc(-c2nnc(CN3CCN(c4ccccc4)CC3)o2)cc1,-0.7%,1.4%,18.7,0.0%,2.3%,-8.1%
N#Cc1ccc(COc2ccc(CCO)cc2-n2nc3ccccc3n2)cc1,-26.2%,?,10.6,?,?,16.4µM*
COc1ccc(C(CNC(=O)c2cccc(S(=O)(=O)Nc3ccccc3OC)c2)N2CCCCC2)cc1 (stereo not drawn),-16.3%,18.4µM*,-12.6,-8.4%,/,?
CN(C(=O)COC(=O)/C=C/c1ccc(Cl)c(Cl)c1)c1c(N)n(Cc2ccccc2)c(=O)[nH]c1=O,0.7%,9.2µM*,-11.7,0.0%,-6.2%,16.4µM*
Cc1nn(Cc2ccc(F)cc2)c(C)c1NC(=O)c1cc(-c2ccc3c(c2)OCO3)on1,?,?,6.8,2.4%,?,13µM*
FC(F)(F)c1ccccc1-c1cc(NCc2cccnc2)ncn1,/,9.0%,/,/,/,23.9%
COc1ccc(CNC(=O)c2ccc(N3CCC4(CC3)CC(c3ccc(Cl)cc3)=NO4)c([N+](=O)[O-])c2)cc1,-3.6%,?,-9.7,-0.2%,/,0.92µM*
